Screens deposited in PubChem by Broad Institute.
Rows were chosen to be rich in hits. Some 1.4% of all compounds tested hit in one or more screens of this group.
RAD52 anneal inh = RAD52 (human) annealing inhibition | recombinant RAD52 DNA annealing, FRET fluorescence | inhibition, % at 18.7 µM | 360,000 compounds, 0.46% hits | AID 651710;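 active means every replicate showing at least 50% inhibition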
Target sequence (P43351 whole entry, looked up): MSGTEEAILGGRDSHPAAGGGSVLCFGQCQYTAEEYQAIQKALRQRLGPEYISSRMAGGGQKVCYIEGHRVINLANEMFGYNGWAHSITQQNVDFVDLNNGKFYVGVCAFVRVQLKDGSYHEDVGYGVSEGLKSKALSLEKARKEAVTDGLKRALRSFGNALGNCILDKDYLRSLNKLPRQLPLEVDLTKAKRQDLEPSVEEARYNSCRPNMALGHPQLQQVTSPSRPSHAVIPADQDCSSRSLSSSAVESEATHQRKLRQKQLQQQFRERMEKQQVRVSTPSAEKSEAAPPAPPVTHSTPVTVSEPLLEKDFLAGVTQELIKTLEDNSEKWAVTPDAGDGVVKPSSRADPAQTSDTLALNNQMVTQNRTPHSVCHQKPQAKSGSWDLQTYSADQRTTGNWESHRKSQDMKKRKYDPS
RAD54 inh = RAD54 (human) branch migration inhibition. inhibition, % at 10.4 µM. RAD54 Holliday junction branch migration, FAM/BHQ fluorescence. 360,000 compounds, 0.14% hits;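 active means mean normalized replicate activity at least 40 and at least half of replicates scoring 40 or more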;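 further: 0% = median of neutral control wells and 100% = median of positive control wells; inhibitors cause a drop in the FAM fluorescence signal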
AF4-AF9 inh = inhibitors of human MLL-AF4/AF9 interaction | P42568 | AlphaScreen, biotin-AF4 peptide binding to FLAG-AF9 | inhibition, % at 10 µM | 350,000 compounds, 0.47% hits | AID 651704;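 active means every replicate reaching a set inhibition limit, whatever the replicate mean, cut at about 25% in these data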;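 further: 0% = plate neutral control median and 100% = total signal loss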
PGC1a acetyl inh = PGC1a acetylation modulation, inhibitor mode. U2OS PGC1a acetylation, AlphaScreen anti-acetyl-lysine; with virally co-expressed GCN5 acetyltransferase. inhibition, % at 15.6 µM. 350,000 compounds, 0.17% hits. AID 651687;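 active means every replicate shows inhibition of at least 40%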;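 further: 0% = neutral control wells and 100% = positive control wells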
ERAP1 inh = inhibitors of human ERAP1 aminopeptidase. recombinant ERAP1, Leu-AMC fluorescence, 60 min. 340,000 compounds, 0.15% hits. inhibition, % at 10.7 µM. Q9NZ08;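 active means mean replicate inhibition of at least 30%, or all replicates individually reaching that 30% level; inactive means mean below 30% and not every replicate reaching it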;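 further: 0% = neutral control wells and 100% = L-leucinethiol positive control wells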
GSIS activator = GLuc luminescence reporter in INS-1E cells, primary screen for activators of glucose-dependent secretion of insulin | 370,000 compounds, 0.61% hits | INS-1E GLuc reporter insulin secretion, 2-3 h | activation, % at 16.6 µM;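 active means lowest replicate activation of at least 40%, so every replicate reaches that level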;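 further: 0% = median of neutral control wells and 100% = median of IBMX positive control wells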
AlphaScreen intf = interferes with the AlphaScreen assay signal; shares compounds with AF4-AF9 inh; AC50, µM (series often up to 12 µM), inactives show at the highest dose activity change, negative = inhibition; AlphaScreen interference counter-screen, signal luminescence; 530 compounds, 45% hits; cut-off not given, nearly all actives have AC50 up to about 14 µM
Active calls of the source: *; / = no result shown; ! = not confirmed by another sample.

SMILES	RAD52 anneal inh	RAD54 inh	AF4-AF9 inh	PGC1a acetyl inh	ERAP1 inh	GSIS activator	AlphaScreen intf
CCC(=O)Nc1ccc2c(c1)OC[C@H](C)N(C(=O)c1cnccn1)C[C@@H](C)[C@H](OC)CN(C)C2=O	-22.3	-3.8	0.4	-0.6	1.1	6.3	/
COc1cc(OC)c2c(-c3ccccc3)cc(=O)oc2c1C(CCN1CCOCC1)c1ccc(N(C)C)cc1 (stereo not drawn)	-5.6	2.2	38.5*	2.7	-0.5	0.7	-20.5%
Fc1ccc(C(c2ccc(F)cc2)N2CCN(C/C=C/c3ccccc3)CC2)cc1	-2.5	8.0	34.5*!	11.1	-3.4	-23.3	10.8%
CCCCOc1ccc2c(c1)C(=O)c1cc(O)ccc1-2	-7.9	/	33.2*	/	2.3	3.4	-1.9%
O=[N+]([O-])c1ccccc1/C=C/C=N/N1CCCCC1	-11.4	/	26.5*	/	/	-1.1	12.9µM*
N#Cc1nc(-c2cccs2)oc1N1CCN(Cc2ccccc2)CC1	-9.7	/	30.6*	/	-3.4	-2.2	-27.0%
Cc1ccc(S(=O)(=O)NCC[C@@H]2CC[C@H](NC(=O)Nc3ccccc3F)[C@H](CO)O2)cc1	8.6	-8.2	0.2	-3.1	0.1	-2.8	/
O=C(CCl)N1c2ccccc2Sc2ccc3ccccc3c21	/	-1.6	/	/	/	/	/
NC1=NC[C@H](Cc2ccc(O)cc2)N1CCc1cccc2ccccc12	4.6	48.4	32.1*	/	-73.0	/	-29.2%
O=C1CCc2cc(S(=O)(=O)N3CCN(c4ccccc4)CC3)cc3c2N1CCC3	-1.8	2.8	0.3	4.9	-3.6	4.7	/
O=C(C[C@@H]1C[C@H]2c3cc(NC(=O)C4CCC4)ccc3O[C@H]2[C@H](CO)O1)NCc1cc(F)ccc1F	7.1	-12.0	1.8	-7.6	0.2	-13.2	/
CC(=NNC(=S)N1CCN(C2CCCCCC2)CC1)c1ccccn1	-16.1	/	45.6*	14.4	3.2	11.8	1.18µM*
CCOC(=O)C1(C)CCCCN1C(=O)c1ccc(F)c(C)c1 (stereo not drawn)	-11.7	-9.0	0.3	5.8	2.1	6.1	/
COC(=O)C[C@H]1CC[C@@H]2[C@@H](COc3ccc(NC(=O)c4ccccc4OC)cc3C(=O)N2C)O1	/	0.9	/	-3.4	/	2.5	/
COC(=O)C[C@@H]1CC[C@@H]2[C@H](COC[C@@H](O)CN2S(=O)(=O)c2ccc(F)cc2)O1	-2.2	5.3	-3.3	5.5	-1.8	-2.3	/
O=C(CSc1ccc(F)cc1)N1CCN(S(=O)(=O)c2ccccc2)CC1	-8.8	3.7	-10.5	-2.7	4.4	2.4	/
CCOc1cc(N2CCOCC2)c(OCC)cc1NC(=O)c1ccc2ccccc2n1	-28.3	/	37.6*	-1.0	-2.6	13.6	-30.8%
COc1cc(OC)c2c(-c3ccccc3)cc(=O)oc2c1C(CCN1CCCCC1)c1ccc2c(c1)OCO2 (stereo not drawn)	32.4	0.0	36.1*	-11.7	8.1	33.6	-28.1%
Cc1ncc(CO)c(/C=N/NC(=S)Nc2ccc(Cl)c(Cl)c2)c1O	-3.2	/	29.6*	/	-3.3	-53.7	13µM*
Cc1cccc(Nc2cc(C)c3c(O)cccc3n2)c1C	-71.9	-8.6	28.2*	-12.1	/	-1.0	-29.6%
Oc1c(Cl)cc(Cl)cc1C=Nc1ccc(N2CCOCC2)cc1	-4.8	-2.6	-0.5	4.3	0.0	6.2	/
O=C(NCc1ccncc1)C1=NN(c2ccccc2)C(=O)CC1	-10.3	/	-3.9	/	-1.3	8.3	/
COc1ccc(Br)cc1C(=O)Nc1ccc(NC(=O)c2ccco2)cc1	/	-3.3	/	-4.8	/	2.4	/
S=C(c1ccc(-c2cccc(Cl)c2)o1)N1CCOCC1	-7.6	0.0	29.5*	0.7	-2.6	-12.2	-12.4%
O=[N+]([O-])c1ccc(/C=N/Nc2ccnc3cc(Cl)ccc23)o1	-10.5	15.7	27.6*	-11.3	1.1	-10.3	-29.0%
C#CCOCCOCCOCCNc1nc(N2CCN(C(=O)C([C@@H](C)O)n3cc([C@@H](N)CCCCN)nn3)CC2)nc(N2CCN(C(=O)C([C@@H](C)O)n3cc([C@@H](N)CCCCN)nn3)CC2)n1 (stereo partly drawn)	10.4	-5.7	39.0*	2.0	-4.9	/	17.3%
